According to article PMC4336329 (PLoS ONE, 2015):
Among all 310,000 compounds or so, about 14,000 (4.5%) showed an effect of 50% or more. The effect is printed as a negative number. This excerpt belongs to a sample that is enriched for strong results.

Each compound was assayed against human ether-à-go-go-related gene (hERG) potassium channel (human, UniProt Q12809) (assay: primary screen, population patch clamp on CHO cells stably expressing hERG; higher = less effect of the substance).
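Further: peak tail current of the secondary pulse compared with the same well before compound.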

Chain of human ether-à-go-go-related gene (hERG) potassium channel (Q12809 whole entry, looked up): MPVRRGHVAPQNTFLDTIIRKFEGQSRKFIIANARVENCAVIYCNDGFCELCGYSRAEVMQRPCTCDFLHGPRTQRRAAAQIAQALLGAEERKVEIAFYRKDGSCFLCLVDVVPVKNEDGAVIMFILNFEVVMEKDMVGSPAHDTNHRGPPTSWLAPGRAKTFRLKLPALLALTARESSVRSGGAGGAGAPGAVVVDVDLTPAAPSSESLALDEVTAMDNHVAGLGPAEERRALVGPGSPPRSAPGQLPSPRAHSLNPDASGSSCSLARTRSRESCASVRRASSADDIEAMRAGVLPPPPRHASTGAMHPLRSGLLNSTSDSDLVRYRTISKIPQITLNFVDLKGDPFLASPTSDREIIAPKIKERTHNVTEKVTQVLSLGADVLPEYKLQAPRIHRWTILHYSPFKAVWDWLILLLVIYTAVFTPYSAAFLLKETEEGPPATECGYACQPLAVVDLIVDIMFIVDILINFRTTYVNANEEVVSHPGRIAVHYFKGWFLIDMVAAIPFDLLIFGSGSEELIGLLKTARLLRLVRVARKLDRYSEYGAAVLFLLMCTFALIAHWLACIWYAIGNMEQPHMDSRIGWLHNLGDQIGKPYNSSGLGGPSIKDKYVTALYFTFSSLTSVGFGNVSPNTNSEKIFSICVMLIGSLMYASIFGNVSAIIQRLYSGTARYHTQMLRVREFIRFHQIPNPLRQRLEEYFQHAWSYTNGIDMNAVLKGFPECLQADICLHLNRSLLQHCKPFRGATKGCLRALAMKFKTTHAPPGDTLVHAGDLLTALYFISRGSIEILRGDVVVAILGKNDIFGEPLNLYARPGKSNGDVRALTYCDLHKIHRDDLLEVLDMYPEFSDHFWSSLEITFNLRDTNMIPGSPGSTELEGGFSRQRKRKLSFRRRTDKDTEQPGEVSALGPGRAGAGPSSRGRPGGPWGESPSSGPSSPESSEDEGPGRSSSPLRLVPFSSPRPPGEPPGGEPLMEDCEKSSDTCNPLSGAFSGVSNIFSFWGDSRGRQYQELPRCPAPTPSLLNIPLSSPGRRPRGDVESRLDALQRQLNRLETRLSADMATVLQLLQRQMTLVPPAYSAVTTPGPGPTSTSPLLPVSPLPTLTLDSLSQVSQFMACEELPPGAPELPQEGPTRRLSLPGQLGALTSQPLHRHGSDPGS

| Structure (SMILES) | hERG current change (%, negative = inhibition) at 10uM [%] |
| --- | --- |
| O=C(NCCc1ccc(Cl)cc1)C1CCN(S(=O)(=O)N2CCCC2)CC1 | -52.3 |
| O=C(c1ccc(Br)o1)N1CCC(Cc2ccccc2)CC1 | -10.5 |
| N#Cc1ccc(OCC(=O)N2CCN(S(=O)(=O)c3ccc(Cl)s3)CC2)cc1 | -69.5 |
| C=C(C)C(=O)Nc1ccc2c(c1)OCCOCCOCCO2 | -26.4 |
| COc1ccc(-n2c3c(c(=O)[nH]c2=O)C(NC(=O)c2ccncc2)(C(F)(F)F)C(=O)N3)cc1 (centres unmarked) | 18.1 |
| CCCc1ccc(C2=Nn3c(nnc3C(C)C)SC2)cc1 | -6.25 |
| CC1(C)CC(N2CCOCC2)=CC(=[N+]2CCOCC2)C1.[I-] | 8.01 |
| CCOC(=O)N1CCc2c(sc(NC(=O)CN3CCOCC3)c2C(=O)Nc2ccccc2)C1 | -68.8 |
| O=C(CCc1nnc2ccc(N3CCCC3)nn12)Nc1ccc(F)cc1F | 8.27 |
| CCN(CC(=O)Nc1ccc(Br)cc1)C(=O)Cc1cccc(F)c1 | -17.4 |
| CCN1C(=O)C(=Cc2ccc(C)s2)C(=O)N(CC)C1=S | 5.09 |
| CCOC(=O)C1(Cc2ccccc2C(F)(F)F)CCN(C(C)CCn2cccn2)CC1 (centres unmarked) | -65.6 |
| COc1cc2cc(CN(Cc3cccnc3)C(=O)Nc3ccccc3)c(=O)[nH]c2cc1OC | -21.8 |
| COc1ccc(NC(=O)CN(C)C(=O)/C=C/c2cn(-c3ccccc3)nc2-c2ccc(C)cc2)cc1 | 13.8 |
| CN(C(=O)c1ccc(OC2CCN(CCc3ccccc3)CC2)cc1)C1CCCCC1 | -63.5 |
| CC(CC(=O)Nc1ccccc1)n1ccnc1 (centres unmarked) | -5.07 |
| CC(C)(C)NC(=O)c1ccc(COCC(F)(F)F)o1 | -4.16 |
| Cn1c(-c2ccc(F)cc2)cnc1NCc1cccc([N+](=O)[O-])c1 | -70.9 |
| O=C(NCCc1ccccc1Cl)C1CCN(S(=O)(=O)c2cccs2)CC1 | -34.8 |
| Cc1ccc2[nH]c3c(=O)n(Cc4ccccn4)cnc3c2c1 | -1.6 |
| O=C(Cc1ccc(NC2=NC3CS(=O)(=O)CC3S2)cc1)NCc1ccccc1Cl (centres unmarked) | 6.5 |
| COc1ccc(CCNC(=O)c2ccc(N3CCCC3=O)cc2)cc1OC | 15.3 |

| Structure (SMILES) | hERG current change (%, negative = inhibition) at 10uM [%] |
| --- | --- |
| CCC(C)[C@H](NC(=O)[C@@H]1Cc2ccccc2CN1)C(=O)NCc1ccc(OC)cc1 (some centres unmarked) | -32.7 |
| C/C(=N/NS(=O)(=O)c1ccc(C)cc1)c1ccc2c(c1)OCO2 | 13 |
| COc1cc2c(cc1OC)CN(C(=O)c1cccc(S(=O)(=O)N(C)C)c1)CC2 | 6.05 |
| CCOC(=O)c1cnc2nc(NCc3ccc(OCc4ccccc4)cc3)[nH]n2c1=O | 5.06 |
| CCOC(=O)c1ccc(S(=O)(=O)N2CCN(CC(O)COc3cccc(C(C)=O)c3)CC2)cc1.O=C(O)C(=O)O (centres unmarked) | -6.64 |
| c1ccc(CSc2nnc(-c3ccco3)n2Cc2ccccc2)cc1 | -46 |
| CCCCc1ccc2[nH]cc(CCN)c2c1.Cl | -9.69 |
| COC(C[C@H]1O[C@@H]1C(=O)COCc1ccccc1)OC | 4.27 |
| N#Cc1ccc(S(=O)(=O)N2CCN(Cc3cccs3)CC2)cc1 | -61.2 |
| CCCNc1c(NS(=O)(=O)c2ccc(C3CCCCC3)cc2)c(=O)oc2ccccc12 | 21.9 |
| COc1ccc(OC)c(NC(=O)CSc2nnc(-c3ccco3)o2)c1 | -15.7 |
| O=C(CN1CCCC1)N/N=C/c1ccc(-c2cccc(Cl)c2)o1 | -62.2 |
| CCn1c(NC(=O)C2CCCCC2)nc2ccccc21 | 8.36 |
| CC1CCN(C(=S)Nc2cccc(S(=O)(=O)N(C)C)c2)CC1 | 11.1 |
| CCCC(=O)Nc1c2c(nc3ccccc13)N(c1ccccc1)CC2 | -1.55 |
| Fc1ccccc1N1CCN(C2CCCN(Cc3ccccc3C(F)(F)F)C2)CC1 (centres unmarked) | -5.91 |
| O=C1Nc2cc(C(=O)N3CCC(N4CCCCC4)CC3)ccc2S/C1=C\c1ccccc1 | -58.3 |
| O=C(NC(=S)N(Cc1ccccc1)Cc1ccccc1)C1CCCCC1 | 12.6 |
| O=C(COC(=O)c1ccc([N+](=O)[O-])o1)Nc1cccc(S(=O)(=O)N2CCOCC2)c1 | -19.4 |
| COc1cc(/C=N/Nc2ccc(Cl)c(C(=O)O)c2)ccc1OCC(=O)N1C(C)CCCC1C (centres unmarked) | 16.5 |
| O=C(CCS(=O)(=O)c1cc(Br)cc2c1N(C(=O)C1CC1)CC2)NCC1CCCO1 (centres unmarked) | 10.8 |
| O=C(CCCn1ncn2c(cc3occc32)c1=O)N1CCc2ccccc2C1 | -63 |
